# Data reported in PubChem BioAssay (Tox21).
# Inconclusive results are not listed. Entries that show only a call come without a potency. Active and inactive are the calls of the source. Unless noted, the call rests on the fitted dose curve; in most records, active means well fitted curve in the direction sought with a large enough effect in the repeat runs; inconclusive means weak or mixed curves; inactive means no such curve, though single readings can be large; an effect the other way counts as inactive or inconclusive.
# Biological target: Estrogen receptor (Homo sapiens) (UniProt P03372)
# Assay: qHTS assay to identify small molecule agonists of the estrogen receptor alpha (ER-alpha) signaling pathway (AID 743075; calls by dose curve;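 further: HEK293 GripTite cells with ER-alpha and UAS-driven beta-lactamase reporter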)
# Conditions: HEK293 ER-alpha-UAS-bla, beta-lactamase FRET ratio, 18 h; series mostly up to 70.1 µM
# Chain of Estrogen receptor (Homo sapiens) (P03372 whole entry, looked up): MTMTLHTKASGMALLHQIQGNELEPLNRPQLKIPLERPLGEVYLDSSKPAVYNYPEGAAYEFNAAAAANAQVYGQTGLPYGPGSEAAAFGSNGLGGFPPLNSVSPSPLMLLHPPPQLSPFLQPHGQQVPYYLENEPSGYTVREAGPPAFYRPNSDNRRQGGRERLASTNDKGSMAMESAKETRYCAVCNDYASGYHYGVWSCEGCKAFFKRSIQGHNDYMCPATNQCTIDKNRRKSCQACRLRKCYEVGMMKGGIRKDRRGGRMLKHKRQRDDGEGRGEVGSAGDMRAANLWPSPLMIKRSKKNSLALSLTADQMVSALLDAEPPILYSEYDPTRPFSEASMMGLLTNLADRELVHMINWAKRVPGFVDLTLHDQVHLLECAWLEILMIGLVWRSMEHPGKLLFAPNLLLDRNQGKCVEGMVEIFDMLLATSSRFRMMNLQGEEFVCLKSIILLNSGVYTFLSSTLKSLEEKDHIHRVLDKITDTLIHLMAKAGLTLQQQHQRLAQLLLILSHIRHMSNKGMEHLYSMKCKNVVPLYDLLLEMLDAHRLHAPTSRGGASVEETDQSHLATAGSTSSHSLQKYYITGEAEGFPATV
row,Structure (SMILES),Potency
1,O=C(/C=C/c1ccccc1)OCCc1ccccc1,inactive
2,CN1C(=O)OC(C)(C)C1=O,inactive
3,CCN(CC)CCNC(=O)COc1ccc(OC)cc1,inactive
4,Cc1ccc(CO)cc1,inactive
5,CC(CO)CO,inactive
6,O=C1c2ccccc2C(=O)C1c1nc2ccccc2c(Br)c1O,inactive
7,CC(C)(O)c1ccc(CNC(=O)c2cccnc2Oc2ccc3nonc3c2)cc1,inactive
8,CCCCCCCCCCC(=O)O,inactive

# Biological target: Estrogen receptor (Homo sapiens) (UniProt P03372)
# Assay: qHTS assay to identify small molecule agonists of the estrogen receptor alpha (ER-alpha) signaling pathway using the BG1 cell line (AID 743079); further: nearly all actives have a fitted effect of over 20% in size; further: potency means the concentration at half of the fitted maximal effect
# Conditions: BG1Luc4E2 cells, ERE-luciferase agonist, 22 h; activation: at 70.3 µM (top of the series)
row,Structure (SMILES),Potency
1,Brc1cc(Br)c(Oc2cc(Br)c(Br)cc2Br)cc1Br,inactive
2,O=C=Nc1cccc(C(F)(F)F)c1,inactive
3,CCCCN1CCCC1C(=O)Nc1c(C)cc(C)cc1C (stereo not drawn),inactive
4,O=C(OCC(O)CO)c1ccccc1Nc1ccnc2cc(Cl)ccc12 (stereo not drawn),inactive
5,O=Cc1c2ccccc2c(Cl)c2ccccc12,inactive
6,CCC=CC#N,inactive
7,C=CC(=O)[O-].C=CC(=O)[O-].[Zn+2],inactive
8,C=C1CCC2CC1C2(C)C (stereo not drawn),inactive
9,O=C(O)CCC(=O)C(=O)O,inactive
10,C=C1c2cccc(O)c2C(O)=C2C(=O)[C@]3(O)C(O)=C(C(N)=O)C(=O)[C@@H](N(C)C)[C@@H]3[C@@H](O)[C@H]12,inactive
11,CN1C(C(=O)Nc2ccccn2)=C(O)c2sccc2S1(=O)=O,inactive
12,Cc1cscn1,inactive
13,CCOC(=O)C1=C(C)NC(C)=C(C(=O)OC)C1c1cccc(Cl)c1Cl (stereo not drawn),inactive
14,C=C(C)C(=O)OCCOCCOC(=O)C(=C)C,inactive
15,CC(=O)Oc1ccc([N+](=O)[O-])cc1CCl,inactive
16,Cc1ccccc1N=C(N)Nc1ccccc1C,inactive
17,CC(C)c1nc(CN(C)C(=O)N[C@H](C(=O)N[C@@H](Cc2ccccc2)C[C@H](O)[C@H](Cc2ccccc2)NC(=O)OCc2cncs2)C(C)C)cs1,inactive
18,O=C(/C=C/c1ccccc1)OCCc1ccccc1,4.86 µM (active)
19,CN1C(=O)OC(C)(C)C1=O,inactive
20,CCN(CC)CCNC(=O)COc1ccc(OC)cc1,23.7 µM (active)
21,Cc1ccc(CO)cc1,inactive
22,CC(CO)CO,inactive
23,O=C1c2ccccc2C(=O)C1c1nc2ccccc2c(Br)c1O,inactive
24,CCCCCCCCCCC(=O)O,inactive

# Tested on: not listed separately
# Assay: qHTS assay to identify small molecule antagonists of the estrogen receptor alpha (ER-alpha) signaling pathway using the BG1 cell line (AID 743080; calls by dose curve;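 further: BG1 cells stimulated with 17beta-estradiol alongside compound; nearly all actives have a fitted effect of over 25% in size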; further: potency means the concentration at half of the fitted maximal effect)
# Conditions: BG1Luc4E2 ERE-luciferase antagonist mode, luminescence; series mostly up to 70.3 µM
# Method in brief: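 BG1-Luc-4E2 cells (endogenous full-length ER-alpha, stable 4×ERE-luciferase) were starved 5 days in phenol-red-free medium with 10% charcoal-stripped FBS, plated 24 h, then given compound plus 17beta-estradiol for 21.5 h at 37 C; ONE-Glo luminescence read after 30 min.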
row,Structure (SMILES),Potency
1,Brc1cc(Br)c(Oc2cc(Br)c(Br)cc2Br)cc1Br,inactive
2,O=C=Nc1cccc(C(F)(F)F)c1,inactive
3,CCCCN1CCCC1C(=O)Nc1c(C)cc(C)cc1C (stereo not drawn),inactive
4,O=C(OCC(O)CO)c1ccccc1Nc1ccnc2cc(Cl)ccc12 (stereo not drawn),inactive
5,O=Cc1c2ccccc2c(Cl)c2ccccc12,inactive
6,CCC=CC#N,inactive
7,C=CC(=O)[O-].C=CC(=O)[O-].[Zn+2],inactive
8,C=C1CCC2CC1C2(C)C (stereo not drawn),inactive
9,O=C(O)CCC(=O)C(=O)O,inactive
10,C=C1c2cccc(O)c2C(O)=C2C(=O)[C@]3(O)C(O)=C(C(N)=O)C(=O)[C@@H](N(C)C)[C@@H]3[C@@H](O)[C@H]12,inactive
11,CN1C(C(=O)Nc2ccccn2)=C(O)c2sccc2S1(=O)=O,inactive
12,Cc1cscn1,inactive
13,CCOC(=O)C1=C(C)NC(C)=C(C(=O)OC)C1c1cccc(Cl)c1Cl (stereo not drawn),inactive
14,COc1cc(N)c(Cl)cc1C(=O)NC1CCN(CCCOc2ccc(F)cc2)CC1OC (stereo not drawn),inactive
15,C=C(C)C(=O)OCCOCCOC(=O)C(=C)C,inactive
16,Cc1ccccc1N=C(N)Nc1ccccc1C,inactive
17,CC1=Nc2ccc3ccccc3c2C1(C)C,inactive
18,CC(C)c1nc(CN(C)C(=O)N[C@H](C(=O)N[C@@H](Cc2ccccc2)C[C@H](O)[C@H](Cc2ccccc2)NC(=O)OCc2cncs2)C(C)C)cs1,inactive
19,CN1C(=O)OC(C)(C)C1=O,inactive
20,CCN(CC)CCNC(=O)COc1ccc(OC)cc1,inactive
21,Cc1ccc(CO)cc1,inactive
22,NC1[C@H]2CN(c3nc4c(cc3F)c(=O)c(C(=O)O)cn4-c3ccc(F)cc3F)C[C@@H]12 (stereo partly drawn),13.3 µM (active)
23,CC(CO)CO,inactive
24,CC(C)(O)c1ccc(CNC(=O)c2cccnc2Oc2ccc3nonc3c2)cc1,inactive
25,CCCCCCCCCCC(=O)O,inactive

# Tested on: not listed separately
# Assay: qHTS assay to identify small molecule antagonists of the estrogen receptor alpha (ER-alpha) signaling pathway using the BG1 cell line - cell viability counter screen (AID 743081);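 further: compound given together with 17beta-estradiol as the ER stimulus; nearly all actives have a fitted effect of over 45% in size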; further: potency means the concentration at half of the fitted maximal effect
# Conditions: BG1Luc4E2 viability, CellTiter-Fluor, 22 h; series mostly up to 70.3 µM
row,Structure (SMILES),Potency
1,Brc1cc(Br)c(Oc2cc(Br)c(Br)cc2Br)cc1Br,inactive
2,CC1CC(C)C(=O)C1=O (stereo not drawn),inactive
3,O=C=Nc1cccc(C(F)(F)F)c1,inactive
4,CCCCN1CCCC1C(=O)Nc1c(C)cc(C)cc1C (stereo not drawn),inactive
5,O=C(OCC(O)CO)c1ccccc1Nc1ccnc2cc(Cl)ccc12 (stereo not drawn),inactive
6,CCCCCCCCN,inactive
7,O=Cc1c2ccccc2c(Cl)c2ccccc12,inactive
8,CCC=CC#N,inactive
9,C=CC(=O)[O-].C=CC(=O)[O-].[Zn+2],inactive
10,CC(C)=CCC1C(=O)N(c2ccccc2)N(c2ccccc2)C1=O,inactive
11,CO/N=C(/C(=O)N[C@@H]1C(=O)N2C(C(=O)O)=C(COC(N)=O)CS[C@H]12)c1ccco1,inactive
12,C=C1CCC2CC1C2(C)C (stereo not drawn),inactive
13,Cc1ccc(OC(=O)c2ccccc2O)cc1,inactive
14,O=C(O)CCC(=O)C(=O)O,inactive
15,C=C1c2cccc(O)c2C(O)=C2C(=O)[C@]3(O)C(O)=C(C(N)=O)C(=O)[C@@H](N(C)C)[C@@H]3[C@@H](O)[C@H]12,inactive
16,CC(C)C=O,inactive
17,Cc1cscn1,inactive
18,CCC(OCCCOC)OC(C)=O (stereo not drawn),inactive

row,Structure (SMILES),Potency
1,CC/C=C1/OC(=O)c2ccccc21,inactive
2,CCOC(=O)C1=C(C)NC(C)=C(C(=O)OC)C1c1cccc(Cl)c1Cl (stereo not drawn),inactive
3,C=C(C)C(=O)OCCOCCOC(=O)C(=C)C,inactive
4,CC(=O)Oc1ccc([N+](=O)[O-])cc1CCl,61.1 µM (active)
5,O=C(Nc1cccc2c(=O)cc(-c3nn[nH]n3)oc12)c1ccc(OCCCCc2ccccc2)cc1,inactive
6,CCOC(=O)OC(C)OC(=O)[C@@H]1N2C(=O)[C@@H](NC(=O)[C@H](N)c3ccccc3)[C@H]2SC1(C)C (stereo partly drawn),inactive
7,CC1=Nc2ccc3ccccc3c2C1(C)C,inactive
8,CC1=C(CC=O)C(C)(C)CCC1,inactive
9,O=C(/C=C/c1ccccc1)OCCc1ccccc1,inactive
10,CN1C(=O)OC(C)(C)C1=O,inactive
11,CCN(CC)CCNC(=O)COc1ccc(OC)cc1,inactive
12,CC1CC(OC(=O)C(O)c2ccccc2)CC(C)(C)N1C (stereo not drawn),inactive
13,Cc1ccc(CO)cc1,inactive
14,NC1[C@H]2CN(c3nc4c(cc3F)c(=O)c(C(=O)O)cn4-c3ccc(F)cc3F)C[C@@H]12 (stereo partly drawn),inactive
15,CC(CO)CO,inactive
16,O=C1c2ccccc2C(=O)C1c1nc2ccccc2c(Br)c1O,inactive
17,CC(C)(O)c1ccc(CNC(=O)c2cccnc2Oc2ccc3nonc3c2)cc1,inactive
18,CCCCCCCCCCC(=O)O,inactive
